From PubChem BioAssay AID602449 (Sanford-Burnham Center for Chemical Genomics, 2012)
About 5,000 (1.4%) of roughly 360,000 compounds were called active. Only a selection was taken, and actives are over-represented in it overall. Unmarked numbers belong to inactive results.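 The calls were made as follows: active = inhibition of 50% or more, scaled per plate between neutral and stimulator controls; inactive = the rest.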

Assay: blockers of Ca2+-induced mitochondrial swelling – biochemical, isolated mouse mitochondria, absorbance, primary screen (AID 602449);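 also: 0% = DMSO wells given calcium and 100% = 1 mM EGTA wells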
Conditions: 30 min, at 10 µM, active compounds read high

In order of rising inhibition:
1. Cc1ccc(NC(=O)c2sccc2C)cc1[N+](=O)[O-]  -8.8%
2. O=C(Nc1ccc(Cl)cc1)c1csc([C@@H]2O[C@H](CO)[C@H](O)[C@H](O)[C@H]2O)n1  -4.4%
3. Brc1ccc(Nc2c3c(nc4ncnn24)CCC3)cc1  -4.1%
4. O=C(CNC(=O)c1ccccc1Br)NNC(=O)c1cccs1  -3.3%
5. Cc1cccc(NC(=O)NC2(C)CCS(=O)(=O)C2)c1 (stereo not given)  -3.1%
6. CN(CC(=O)Nc1cccc(F)c1)C(=O)C1=COCCO1  -2.6%
7. Nc1ncnc2c1ncn2[C@@H]1O[C@H](CNCc2cccn2-c2nccs2)[C@@H](O)[C@H]1O  -2.5%
8. CCN1N=C(c2ccccc2)CCC1=O  -2.4%
9. CCCN(C(=O)c1nc2nccc(C)n2n1)c1c(N)n(Cc2ccccc2)c(=O)[nH]c1=O  -2.3%
10. COc1ccc(S(=O)(=O)N(C)CC(=O)N2CCCC2)cc1  -2.1%
11. Cc1cccc(NC(=S)N(CCN(C)C)C(C)c2ccco2)c1 (stereo not given)  -2.1%
12. Cc1noc(C)c1S(=O)(=O)Nc1ccc(C(=O)N2CCN(c3ccc(F)cc3)CC2)cc1  -2%
13. Cc1cc(Cl)c(S(=O)(=O)NCCC(=O)O)cc1OCC(N)=O  -1.7%
14. COc1ccc(CC(=O)NC2CCSc3ccccc32)cc1OC (stereo not given)  -1.7%
15. CC(C)NS(=O)(=O)c1ccc(NC(=O)c2cccnc2)cc1  -1.5%
16. COc1ccc(C2=NS(=O)(=O)N(C)C(C(=O)NC(C)c3ccccc3)=C2)cc1 (stereo not given)  -1.4%
17. CC1(C)CC(=O)c2cc(OCC(=O)NCC3CCCO3)ccc2O1 (stereo not given)  -1.4%
18. COc1ccc(C(=O)C2CCCN(C(=O)c3cc(C)on3)C2)cc1F (stereo not given)  -1.4%
19. O=C(NC(Cc1c[nH]c2ccccc12)C(=O)O)/C(=C/c1ccco1)NC(=O)c1ccccc1 (stereo not given)  -1%
20. COc1ccc(C(=O)O)cc1S(=O)(=O)NC1CCN(Cc2ccccc2)CC1  -1%
21. CCn1nnc(NC(=O)c2c(OC)cccc2OC)n1  -1%
22. CCOC(=O)N1CCC(NC(=O)CN2C(=O)COc3ccc(C(C)(C)C)cc32)CC1  -0.9%
23. CC/C(=N\NC(=O)c1ccccc1Cl)c1ccc(Br)s1  -0.9%
24. NNc1nc2c(Cl)cccc2s1  -0.9%
25. CCCCN1C(=O)C(CC(=O)NCc2cccs2)CC(C(=O)N2CCCCCC2)=C1C (stereo not given)  -0.8%
26. Cc1ccc(C(=O)Nc2c(-c3ccccc3)[nH][nH]c2=O)cc1  -0.8%
27. O=S(=O)(NC(=S)Nc1ccccc1)c1ccc(F)cc1  -0.7%
28. O=C(Nc1ccc(Cl)cc1)c1csc([C@H]2C[C@H](O)[C@@H](CO)O2)n1  -0.6%
29. CCCCc1ccc(NC(=O)NCc2cccnc2)cc1  -0.3%
30. CCCS(=O)(=O)NC(=O)C1(C)CCCN(C(=O)c2ccnc(Cl)c2)C1 (stereo not given)  -0.3%
31. CCOC(=O)c1cc(NC(=O)c2cccnc2)ccn1  -0.2%
32. CN(C)CCCN1C(=O)CSC1c1ccc([N+](=O)[O-])cc1 (stereo not given)  -0.2%
33. O=C(CN1CCN(C(=O)c2ccco2)CC1)Nc1ccc(Cl)c(C(F)(F)F)c1  -0.1%
34. CCC1C=C(c2ccccc2)C=CN=C1N(CC)CC (stereo not given)  -0.1%
35. Cc1ccoc1C(=O)Nc1cccc(Oc2ccccc2)c1  -0.1%
36. CN[C@H](C(=O)NC[C@H]1O[C@@H](n2cnc3c(N)ncnc32)[C@H](O)[C@@H]1O)[C@@H](C)OCc1ccccc1  -0.1%
37. O=S(=O)(Nc1ccccc1)c1ccc(NS(=O)(=O)c2cccs2)cc1  -0.1%
38. N#Cc1nc(N)nc(N(c2ccccc2)c2ccccc2)n1  0%
39. COc1ccc(CCNC(=O)COC(=O)Cc2cc(OC)c(OC)c(OC)c2)cc1  0%
40. O=C1NC(=O)C2C1C(c1ccc([N+](=O)[O-])cc1)=NN2Cc1ccccc1 (stereo not given)  0.1%
41. O=C(NNC1=C(C(=O)C(F)(F)F)CCC1)c1ccncc1  0.3%
42. O=C(CCCOc1ccccc1)Nc1cccc(C(=O)O)c1  0.4%
43. CC(=O)OC(COc1ccc(F)cc1)Cn1cnc2ccccc21 (stereo not given)  0.4%
44. COc1ccc(N(Cc2ccc(N(C)C)cc2)C(=O)c2ccc(S(C)(=O)=O)cc2)cc1  0.5%
45. CCCC1OC23CCCCC2C(C#N)(C#N)C1(C#N)C(=N)O3 (stereo not given)  0.5%
46. Cc1onc(-c2ccccc2)c1C(=O)N1CCN(S(=O)(=O)c2ccccc2C(F)(F)F)CC1  0.5%
47. COc1ccc(NC(=O)C(=O)NCC(c2ccco2)N2CCc3ccccc3C2)cc1 (stereo not given)  0.5%
48. COc1cc(CCC(=O)Nc2ccncc2Cl)cc(OC)c1OC  0.5%
49. Cc1c(NC(=S)Nc2ccccc2)c(=O)n(-c2ccccc2)n1C  0.8%
50. COC(=O)c1ccc2c(c1)S(=O)(=O)NC(=NCCCN1CCOCC1)S2  0.8%
51. Cc1cccc(NC(=S)NCc2ccc3[nH]c4c(c3c2)CCCC4)c1  1%
52. O=C(NC1(C(F)(F)F)NC(=O)N(Cc2cccnc2)C1=O)c1ccccc1Cl (stereo not given)  1%
53. O=C(CSc1n[nH]c(-c2cccnc2)n1)Nc1ccc(Cl)cc1  1.2%
54. CCc1cc(=O)oc2cc(C)cc(OC(C)C(=O)O)c12 (stereo not given)  1.3%
55. O=S(=O)(Nc1ccccc1Br)c1cccs1  1.3%
56. O=C1CS(=O)CN1c1ccc(Oc2ccccc2)cc1 (stereo not given)  1.6%
57. CC1(C(=O)NS(=O)(=O)c2cccs2)CCN1C(=O)Cc1ccc(-c2ccccc2)cc1 (stereo not given)  1.6%
58. COc1ccc(Cl)cc1NC(=O)COC(=O)C(CC(C)C)N1C(=O)C2CC=CCC2C1=O (stereo not given)  1.6%
59. CC(=O)N(CC1CCCO1)C1(C(=O)NC2CCCC2)CCCCC1 (stereo not given)  1.8%
60. CC(C)c1ccc(CC(=O)N2CCC2(C)C(=O)NS(=O)(=O)c2ccc(C(C)(C)C)cc2)cc1 (stereo not given)  1.8%
61. O=C(CSc1ccccc1)Nc1nnc(/C=C/c2ccccc2)s1  2.2%
62. O=C(NNC(=S)NC(=O)c1cn(-c2ccccc2)nc1-c1ccccc1)c1ccncc1  2.2%
63. COc1ccc(CC(=O)Nc2ccccc2NC(=O)c2ccco2)cc1OC  2.5%
64. C=CCN(N=Nc1cccc([N+](=O)[O-])c1)c1cccc([N+](=O)[O-])c1  2.6%
65. COc1ccc(/C=C/c2nnc(NC(=O)C(C)C)s2)cc1  2.7%
66. Cc1cccc(NC(=S)N2CCC(c3nc4ccccc4s3)CC2)c1  3%
67. CC1(C(=O)O)CCC(C(=O)Nc2ccc(Cl)c(Cl)c2)C1(C)C (stereo not given)  3.1%
68. CCc1cc(C(=O)OC)c(NC(=O)CC2Sc3ccc(C(F)(F)F)cc3NC2=O)s1 (stereo not given)  3.8%
69. COC(=O)c1noc(C)c1-c1ccnn1C(=O)c1ccc(Cl)cc1  5%
70. Fc1ccc2nc(Nc3nc4c(s3)CCCC4)sc2c1  5.3%
71. CCOC(=O)c1ccccc1NC(=O)CSc1nc2c(sc(=S)n2CC)c(=O)[nH]1  5.4%
72. N#Cc1cccc(Nc2c3c(nc4ccccc24)CCCC3)c1  6.5%
73. Cc1cccc(NS(=O)(=O)c2cccc(C(=O)NNC(=O)c3ccccc3O)c2)c1  6.9%
74. O=C(CNCCC1=CCCCC1)Nc1ccccc1N1CCCCCC1  11.6%
75. Fc1cc(Br)ccc1NC(=S)Nc1cccnc1  12.7%
76. O=C(Cn1nc(CNc2ccc(Cl)cc2)[n+]2c1CCCCC2)c1ccc(Cl)cc1  29.5%

In the case of `O=C(CC(O)(C(F)(F)F)C(F)(F)F)Nc1ccc(Cl)c(Cl)c1`, the inhibition is reported as 84.6% (active).
In the case of `O=C1CC(c2ccccc2)=NN1c1ccc([N+](=O)[O-])cc1`, the inhibition is reported as 91.3% (active).
With `Cc1c(C(=O)OC(C)C)sc(NC(=O)c2cccnc2)c1C#N` the inhibition was 67.6% (active).
With `O=C(Nc1ccc(Cl)cc1)Nc1nnc(/C=C/c2ccccc2)s1` the inhibition was 89.9% (active).
With `COc1ccc2sc(N(CCCN(C)C)C(=O)c3ccc(S(=O)(=O)N(C)C4CCCCC4)cc3)nc2c1` the inhibition was 82.5% (active).
For `Cc1cccc(NC(=S)Nc2ccc(Br)cc2)c1`, the inhibition was 96.8% (active).
For `S=C(Nc1ccccc1)Nc1ccc2ccccc2c1`, the inhibition was 67.5% (active).
In the case of `Cc1cccc(NC(=S)Nc2ccc(Cl)c(Cl)c2)c1`, the inhibition is reported as 101% (active).
In the case of `Cc1ccc(Nc2c3c(nc4ccccc24)CCC3)cc1`, the inhibition is reported as 79.8% (active).
In the case of `Cc1cccc(NC(=O)Nc2cccc(Oc3c(F)c(F)c(F)c(F)c3F)c2)c1`, the inhibition is reported as 93.2% (active).
In the case of `Cc1onc(-c2ccccc2)c1C(=O)NNC(=S)NC(=O)c1ccc(F)cc1`, the inhibition is reported as 90.1% (active).
In the case of `Cc1ccc(NC(=O)CN(C)CC(=O)Nc2cccc(F)c2)cc1[N+](=O)[O-]`, the inhibition is reported as 97.2% (active).
In the case of `O=C(C/C(=N\NC(=O)c1ccccc1Br)C(F)(F)F)c1cccs1`, the inhibition is reported as 59.2% (active).
In the case of `O=C(Nc1cccc(Cl)c1)Nc1ccccc1NS(=O)(=O)c1cccs1`, the inhibition is reported as 87.7% (active).
For `Fc1cc(F)c2nc(Nc3nc4c(F)cccc4s3)sc2c1`, the inhibition was 94.3% (active).
For `CCCCCCCCCCCCN1C(=O)CSC1c1cccnc1` (stereo not given), the inhibition was 62.4% (active).
With `COc1ccc(CC(=O)Nc2nc(-c3ccc(F)c(F)c3)cs2)cc1OC` the inhibition was 108% (active).
With `COc1cc(CC(=O)Nc2nc(-c3ccc(F)c(F)c3)cs2)cc(OC)c1OC` the inhibition was 105% (active).
With `O=C(NNC(=O)c1csc(-c2cccnc2)n1)Nc1ccc(Cl)cc1` the inhibition was 56.5% (active).
